Measured values from PubChem BioAssay (Tox21).
Inconclusive results are not listed. Entries that show only a call come without a potency. The source made the active and inactive calls. Unless noted, the call rests on the fitted dose curve; in most records, active means well fitted curve in the direction sought with a large enough effect in the repeat runs; inconclusive means weak or mixed curves; inactive means no such curve, though single readings can be large; an effect the other way counts as inactive or inconclusive.

Experiments:
[1] = qHTS assay for small molecules that induce genotoxicity in human embryonic kidney cells expressing luciferase-tagged ATAD5 (AID 651632); further: nearly all actives have a fitted effect of over 15% in size
In short: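 A rise in luciferase signal from ATAD5-tagged HEK293T cells marks genetic stress. Cells were exposed to compounds for 16 hr at 37C, 5% CO2, then luciferase was quantified after a 30 min room-temperature incubation with Amplite.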

[2] = qHTS assay for small molecule agonists of the p53 signaling pathway - cell viability (AID 651633; calls by dose curve; further: nearly all actives have a fitted effect of over 30% in size; further: potency means the concentration at half of the fitted maximal effect)
In short: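 p53RE-bla cells, seeded at 4,000 per well and rested 5 h at 37 C/5% CO2, received compounds in DMSO for 16 h at 37 C. CellTiter-Glo was then added, and luminescence was read after 30 min at room temperature to gauge cytotoxicity.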

[3] = qHTS assay for small molecules that induce genotoxicity in human embryonic kidney cells expressing luciferase-tagged ATAD5 - cell viability (AID 651634; calls by dose curve; further: nearly all actives have a fitted effect of over 25% in size; further: potency means the concentration at half of the fitted maximal effect)
In short: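 Cytotoxicity counter-readout: after 15.5 hr compound treatment at 37C, live-cell protease activity in ATAD5-luciferase HEK293T cells measured by CellTiter-Fluor fluorescence, 30 min development at 37C.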

[4] = qHTS assay for small molecule disruptors of the mitochondrial membrane potential - cell viability (AID 720634; calls by dose curve; further: nearly all actives have a fitted effect of over 20% in size; further: potency means the concentration at half of the fitted maximal effect)
In short: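 Cytotoxicity was quantified from ATP content by CellTiter-Glo luminescence in the same wells as the MMP dye read-out. HepG2 (2,000 cells/well) were plated overnight and exposed to compounds for 1 hr at 37 C.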

[5] = qHTS assay to test for compound auto fluorescence at 590 nm (red) in HepG2 cells (AID 720674)
In short: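 Compound auto-fluorescence is scored relative to Rose Bengal sodium, measured at 540/590 nm in live HepG2 cultures after 1 hr compound contact (37 C, 5% CO2).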

[6] = qHTS assay to test for compound auto fluorescence at 535 nm (green) in HepG2 cells (AID 720675)
[7] = qHTS assay to test for compound auto fluorescence at 460 nm (blue) in HEK293 cells (AID 720678)
In short: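 Measured: blue fluorescence (Ex 405/Em 460 nm) of compound-treated HEK293 cells, incubated overnight at 37C with 5% CO2 and scaled to triamterene equivalents.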

[8] = qHTS assay to test for compound auto fluorescence at 590 nm (red) in HEK293 cells (AID 720679)
In short: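 Using HEK293 cells at 2,000 per well, the screen added 23 nL of each compound after cell attachment and incubated overnight (37C, 5% CO2). The plate reader then captured red-label fluorescence, Ex/Em 540/590nm.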

[9] = qHTS assay to test for compound auto fluorescence at 535 nm (green) in HEK293 cells (AID 720680)
[10] = qHTS assay to test for compound auto fluorescence at 460 nm (blue) in HEK293 cell free culture (AID 720681)
In short: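 Test compounds were pinned into cell-free culture medium (DMEM with 10% FBS) and fluorescence was read directly at Ex/Em 405/460 nm. Signals were expressed as fluorescence equivalents of triamterene, with DMSO vehicle as control.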

[11] = qHTS assay to test for compound auto fluorescence at 535 nm (green) in HEK293 cell free culture (AID 720682)
In short: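 DMEM + 10% FBS, cell-free; cpd or DMSO pinned in; Ex485/Em535 read; output as fluorescein-equivalent signal.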

[12] = qHTS assay to test for compound auto fluorescence at 590 nm (red) in HEK293 cell free culture (AID 720683)
In short: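 Tox21 10K library compounds were pinned into cell-free DMEM with 10% FBS and fluorescence was read at excitation 540 nm. Activity is expressed as Rose Bengal sodium equivalency.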

[13] = qHTS assay to test for compound auto fluorescence at 590 nm (red) in HepG2 cell free culture (AID 720684)
In short: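 Ex 540 / Em 590 nm read of compound in cell-free MEM (10% FBS). Rose Bengal sodium reference.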

[14] = qHTS assay to test for compound auto fluorescence at 460 nm (blue) in HepG2 cell free culture (AID 720685)
In short: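 Cell-free plates of MEM plus 10% FBS received 23 nL compound or DMSO vehicle; blue-channel (405/460 nm) intensity scored against triamterene as reference fluorophore.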

[15] = qHTS assay to test for compound auto fluorescence at 535 nm (green) in HepG2 cell free culture (AID 720686)
[16] = qHTS assay to test for compound auto fluorescence at 460 nm (blue) in HepG2 cells (AID 720687)
In short: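 Cells (2,000/well in MEM with 10% FBS) attached overnight at 37 C, then were exposed to compound or DMSO for 1 hr at 37 C, 5% CO2. Fluorescence read at Ex/Em 405/460 nm, expressed as triamterene-equivalent signal.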

[17] = molecular target: Glucocorticoid receptor (Homo sapiens) (UniProt P04150); assay: qHTS assay to identify small molecule antagonists of the glucocorticoid receptor (GR) signaling pathway (AID 720692; active means well fitted inhibition curve with a large enough effect in the signal ratio in the repeat runs, not every such curve was filed as active; the % refers to the signal ratio; further: potency means the concentration at half of the fitted maximal effect)
In short: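 Inhibition of dexamethasone-driven (5 nM final) beta-lactamase expression was measured in GRE-reporter HeLa cells over 18 h at 37C. Fluorescence was read after 2 h with the B/G FRET substrate at room temperature.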

[18] = molecular target: Glucocorticoid receptor (Homo sapiens) (UniProt P04150); assay: qHTS assay to identify small molecule agonists of the glucocorticoid receptor (GR) signaling pathway (AID 720691; active means well fitted activation curve with a large enough effect in the signal ratio in the repeat runs, not every such curve was filed as active; the % refers to the signal ratio; further: potency means the concentration at half of the fitted maximal effect); details: GR-bla HeLa, beta-lactamase reporter ratio, 18 h; activation: at 62.4 µM (top of the series)
In short: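 Agonist-mode qHTS in HeLa cells stably expressing a glucocorticoid-response-element beta-lactamase reporter. Fluorescence intensity read with FRET substrate (2 h, room temperature) after 18 h compound treatment at 37 C.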

[19] = qHTS assay for small molecule disruptors of the mitochondrial membrane potential (AID 720635); further: potency means the concentration at half of the fitted maximal effect
In short: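 HepG2 cells (2,000/well) attached overnight at 37C, then took compound for 1 hr at 37C, 5% CO2. Mito-MPS dye was added for 30 min; fluorescence was read at 490/535 nm (monomers) and 540/590 nm (aggregates).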

Glucocorticoid receptor (Homo sapiens), sequence (P04150 whole entry, looked up): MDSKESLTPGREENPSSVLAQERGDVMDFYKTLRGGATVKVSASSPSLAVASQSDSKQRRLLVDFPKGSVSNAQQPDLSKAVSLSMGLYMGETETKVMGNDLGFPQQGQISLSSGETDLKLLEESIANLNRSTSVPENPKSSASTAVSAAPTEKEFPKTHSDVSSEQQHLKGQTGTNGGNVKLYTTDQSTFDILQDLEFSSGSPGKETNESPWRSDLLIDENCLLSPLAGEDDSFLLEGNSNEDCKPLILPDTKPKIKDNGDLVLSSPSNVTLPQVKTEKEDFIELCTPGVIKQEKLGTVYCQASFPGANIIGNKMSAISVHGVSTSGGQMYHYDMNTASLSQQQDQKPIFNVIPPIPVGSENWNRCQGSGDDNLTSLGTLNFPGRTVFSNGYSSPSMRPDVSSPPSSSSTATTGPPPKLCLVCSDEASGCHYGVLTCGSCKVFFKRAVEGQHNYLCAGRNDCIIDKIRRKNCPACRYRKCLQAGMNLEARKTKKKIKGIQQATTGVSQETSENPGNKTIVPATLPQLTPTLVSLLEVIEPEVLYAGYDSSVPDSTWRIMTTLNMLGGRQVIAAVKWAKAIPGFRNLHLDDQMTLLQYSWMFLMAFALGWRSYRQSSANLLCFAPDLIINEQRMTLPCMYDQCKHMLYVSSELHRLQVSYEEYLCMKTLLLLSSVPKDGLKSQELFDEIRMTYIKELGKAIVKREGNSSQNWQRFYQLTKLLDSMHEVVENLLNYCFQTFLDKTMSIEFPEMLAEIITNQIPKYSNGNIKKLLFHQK

Structure (SMILES) | Potency [1] | Potency [2] | Potency [3] | Potency [4] | Potency [5] | Potency [6] | Potency [7] | Potency [8] | Potency [9] | Potency [10] | Potency [11] | Potency [12] | Potency [13] | outcome [14] | Potency [15] | outcome [16] | Potency [17] | Potency [18] | Potency [19]
CCCOc1cc(N)ccc1C(=O)OCCN(CC)CC | inactive | inactive | inactive | inactive | inactive | inactive | inactive | inactive | inactive | inactive | inactive | inactive | inactive | inactive | inactive | inactive | inactive | – | –
O=C(OC1C[C@@H]2CC3C[C@H](C1)N2CC3=O)c1c[nH]c2ccccc12 (stereo partly drawn) | inactive | inactive | inactive | inactive | inactive | inactive | inactive | inactive | inactive | inactive | inactive | inactive | inactive | – | inactive | inactive | inactive | inactive | –
CC(C)(CO)[C@@H](O)C(=O)NCCCC(=O)O | inactive | inactive | inactive | inactive | inactive | inactive | inactive | inactive | inactive | inactive | inactive | inactive | inactive | inactive | inactive | inactive | inactive | inactive | –
CC(C)=CCC/C(C)=C/C=C/C(C)=C/C=C/C(C)=C/C=C/C=C(C)/C=C/C=C(C)/C=C/C=C(\C)CCC=C(C)C | inactive | inactive | inactive | inactive | inactive | inactive | – | inactive | inactive | inactive | inactive | inactive | inactive | inactive | inactive | inactive | inactive | inactive | –
CCC(=O)O[C@]1(C(=O)CCl)[C@@H](C)C[C@H]2[C@@H]3C[C@H](F)C4=CC(=O)C=C[C@]4(C)[C@@]3(F)[C@@H](O)C[C@@]21C | inactive | inactive | inactive | – | inactive | inactive | inactive | inactive | inactive | inactive | inactive | inactive | inactive | inactive | inactive | inactive | – | 0.0007 µM (active) | 11.9 µM (active)
OCCN1CCN(CC/C=C2/c3ccccc3Sc3ccc(Cl)cc32)CC1 | inactive | inactive | inactive | inactive | inactive | inactive | inactive | inactive | inactive | inactive | inactive | inactive | inactive | inactive | inactive | inactive | inactive | inactive | –
CN[C@@H]1[C@H](O[C@H]2[C@H](O[C@H]3[C@H](O)[C@@H](O)[C@H](N=C(N)N)[C@@H](O)[C@@H]3N=C(N)N)O[C@@H](C)[C@]2(O)CO)O[C@@H](CO)[C@H](O)[C@H]1O | inactive | inactive | inactive | inactive | inactive | – | inactive | inactive | inactive | inactive | inactive | inactive | inactive | inactive | inactive | inactive | inactive | inactive | –
CCCc1nc(C(C)(C)O)c(C(=O)OCc2oc(=O)oc2C)n1Cc1ccc(-c2ccccc2-c2nn[nH]n2)cc1 | inactive | inactive | inactive | – | inactive | inactive | inactive | inactive | inactive | inactive | inactive | inactive | inactive | inactive | inactive | inactive | – | – | –
CCN(CC)CCC(=O)N1c2ccccc2Sc2ccc(C(F)(F)F)cc21 | inactive | inactive | inactive | inactive | inactive | inactive | inactive | inactive | inactive | inactive | inactive | inactive | inactive | inactive | inactive | inactive | 23.9 µM (active) | inactive | –
CCOc1cc(-c2nccc3cc(OC)c(OC)cc23)cc(OCC)c1OCC | inactive | inactive | 26.6 µM (active) | – | inactive | inactive | inactive | inactive | inactive | inactive | inactive | inactive | inactive | inactive | inactive | inactive | inactive | inactive | –
Cc1cc(-c2ccc(N=Nc3c(S(=O)(=O)O)cc4cc(S(=O)(=O)O)cc(N)c4c3O)c(C)c2)ccc1N=Nc1c(S(=O)(=O)O)cc2cc(S(=O)(=O)O)cc(N)c2c1O | inactive | inactive | 26.6 µM (active) | – | inactive | inactive | inactive | inactive | inactive | inactive | inactive | inactive | inactive | inactive | inactive | inactive | – | inactive | –
O=[N+]([O-])c1c(Cl)cccc1-c1c[nH]cc1Cl | inactive | 33.5 µM (active) | inactive | 10.6 µM (active) | inactive | inactive | inactive | inactive | inactive | inactive | inactive | inactive | inactive | inactive | inactive | inactive | 21.3 µM (active) | inactive | –
C[C@]12CCC(=O)C[C@@H]1CC[C@@H]1[C@@H]2CC[C@]2(C)C=CC[C@@H]12 | inactive | inactive | inactive | inactive | inactive | inactive | inactive | inactive | inactive | inactive | inactive | inactive | inactive | inactive | inactive | inactive | inactive | inactive | –
